# Source: PubChem BioAssay (NCATS)
# Inconclusive results are not listed. A call without a number means that no potency is given here. Activity calls are given as the source filed them. Calls come from the whole dose curve; as a rule, active = well fitted inhibition curve with a large enough effect; inconclusive = small, poorly fitted or top-dose-only effect; inactive = flat fitted curve, though single readings scatter. Numbered stars: 1 amine (or outer) side, 2 acyl side, 3 side chain; on linkers, the order of the positions; unused ones are H or OH. Bridge positions count the residues as written; N and C are the ends. Square brackets hold non-standard residues; d marks the D form. Peptide text beside a SMILES is read from it. I, II: the chains in the order shown. Actinocin(9to1) = Cc1c2oc3c(C)ccc(C(=O)[*:1])c3nc-2c(C(=O)[*:2])c(N)c1=O; NMeV = CN[C@H](C(=O)O)C(C)C; Sar = CNCC(=O)O
# Experiment: qHTS to identify inhibitors of the type 1 interferon - major histocompatibility complex class I in skeletal muscle: primary screen against the NCATS Pharmaceutical Collection (AID 1347407);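 note: luminescence of HiBiT knocked into endogenous HLA-B as interferon-induced MHC class I level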
# Details: human skeletal muscle cells, IFN-b-induced MHC-I HiBiT luminescence, 24 h; series mostly up to 45.9 µM
# Summary of the method: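 A qHTS format is used: 8-point, 1:5 compound series with 46 uM top final concentration, applied alongside 4 ng/ml IFN-beta to HLA-B*08:01-HiBiT knock-in myoblasts. Luminescence is measured after 24 h treatment.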
# Potency is the fitted concentration of half-maximal effect.
row,Compound,Potency
1,C[C@@H](CN(C)C)CN1c2ccccc2Sc2ccccc21,inactive
2,Oc1ccc(Cl)c2cccnc12,inactive
3,CCCCCC=CCC=CCCCCCCCC(=O)OCC,inactive
4,COc1c(C)c2c(c(O)c1C/C=C(\C)CCC(=O)O)C(=O)OC2,inactive
5,CN1CCCC(CC2c3ccccc3Sc3ccccc32)C1 (stereo not drawn),inactive
6,"Cc1c2oc3c(C)ccc(C(=O)N[C@@H]4C(=O)N[C@H](C(C)C)C(=O)N5CCC[C@H]5C(=O)N(C)CC(=O)N(C)[C@@H](C(C)C)C(=O)O[C@@H]4C)c3nc-2c(C(=O)N[C@@H]2C(=O)N[C@H](C(C)C)C(=O)N3CCC[C@H]3C(=O)N(C)CC(=O)N(C)[C@@H](C(C)C)C(=O)O[C@@H]2C)c(N)c1=O (I: T[dV]P[Sar][NMeV] / II: T[dV]P[Sar][NMeV]; ester I:1-I:C, II:1-II:C; linker I:N-II:N via Actinocin(9to1))",938 nM (active)
7,CC(=O)Nc1c(I)cc(I)c(C(=O)O)c1I,inactive
8,CC(=O)O[C@]1(C(C)=O)CC[C@H]2[C@@H]3C[C@H](C)C4=CC(=O)CC[C@]4(C)[C@H]3CC[C@@]21C,inactive
9,COc1cc(/C=C/C(=O)O[C@H]2CC[C@]34C[C@]35CC[C@]3(C)[C@@H]([C@H](C)CCC=C(C)C)CC[C@@]3(C)[C@@H]5CC[C@H]4C2(C)C)ccc1O,inactive
10,COc1ccc(OC)c(C(O)CNC(=O)CN)c1 (stereo not drawn),inactive
11,CC(C)N=C(N)/N=C(\N)Nc1ccc(Cl)cc1,inactive
12,CN(C)C(=S)SC(=S)N(C)C,inactive
13,CN(C)CC/C=C1/c2ccccc2COc2ccc(CC(=O)O)cc21,inactive
